# The list is a sample of the results.
# Giardia kill – Small Molecules that selectively kill Giardia lamblia: qHTS | Giardia lamblia trophozoite viability | activity change, % at 7.66 µM, hits read low | hit rate 0.15% among 340,000; in the data active = activity change below about -80%; inconclusive = between about -30% and that limit;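 also: parasites exposed to compound for two days anaerobically before the ATP read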
#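 Media and compound were dispensed first, then trophozoites at 100 cells/well; plates sat 48 hrs at 37 deg C without oxygen before ATP luminescence reagent was added and read after 15-30 min at room temperature.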
# IL-1B inflam inh – qHTS for Inhibitors of Inflammasome Signaling: IL-1-beta AlphaLISA Primary Screen; THP-1 LPS/ATP IL-1B secretion, AlphaLISA, 16 h; stronger effect = lower value; activity change, % at 57.5 µM; hit rate 4.7% among 360,000; AID 743279, 2014; in the data active = activity change below about -50%; inconclusive = mostly about -30% to -49%
#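 Secreted IL-1B measured by AlphaLISA bead assay after 16 h compound exposure of THP-1 cells; compounds (final up to 57.5 uM) added 1 h before LPS (250 ng/mL) and ATP (1.25 mM) stimulation; lower signal means less secretion.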
# ELG1 repair inh – qHTS screen for small molecules that inhibit ELG1-dependent DNA repair in human embryonic kidney (HEK293T) cells expressing luciferase-tagged ELG1. Potency, µM (top dose mostly 46.1 µM), for inactives: at the highest dose activity change, negative = inhibition, usual class: inhibitors. AID 504467, 2011. HEK293T ELG1-luciferase reporter, luminescence, 16 h; DNA damage induced by 5-fluorouridine. hit rate 2.3% among 330,000; also: potency is read from the fitted curve at half-maximal effect; nearly all actives have a fitted effect of over 55% in size
#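 Reporter activity after DNA damage by 5-fluorouridine is monitored. Compound-treated cells incubate 16 hr at 37 °C, then ONE-Glo is added for 30 min before luminescence reading.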
# TDP1 block – qHTS Assay for Inhibitors of Tyrosyl-DNA Phosphodiesterase (TDP1). recombinant TDP1, AlphaScreen DNA substrate cleavage. Potency, µM (highest dose often 130 µM), for the others: at the top dose activity change, negative = inhibition, most hits filed as inhibitors. hit rate 0.28% among 350,000; also: potency is read from the fitted curve at half-maximal effect; nearly all actives have a fitted effect of over 40% in size
#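 Compounds were preincubated with Tdp1 (1 nM final) for 15 min at room temperature before substrate (15 nM final) started a 5 min reaction; beads (10 ug/ml final) were then added for 10 min before AlphaScreen detection.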
# DT40 TDP1 CPT – qHTS for Inhibitors of human tyrosyl-DNA phosphodiesterase 1 (TDP1): qHTS in cells in presence of CPT; AID 686979, 2013; Potency, µM (doses to about 46.2 µM), without a hit: top-dose activity change, negative = growth inhibition, actives largely listed as inhibitors; chicken DT40 Tdp1-/-;hTDP1 cells + 20 nM CPT, ATP luminescence, 48 h; hit rate 12% among 420,000; also: potency is read from the fitted curve at half-maximal effect; nearly all actives have a fitted effect of over 55% in size
#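 Cell growth measured by CellTiter-Glo luminescence after a minimum 48 h, 37 C compound exposure with 20 nM CPT in Tdp1-knockout DT40 cells stably expressing hTDP1, seeded 400/well; qHTS titration format.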
# DT40 TDP1 no CPT – qHTS for Inhibitors of human tyrosyl-DNA phosphodiesterase 1 (TDP1): qHTS in cells in absence of CPT; DT40 Tdp1-/- hTDP1 cells, no CPT, ATP luminescence, 48 h; Potency, µM (titrated, usually from 46.2 µM), for the others: top-dose activity change, negative = growth inhibition, usual class: inhibitors; hit rate 15% among 420,000; AID 686978, 2013; also: potency is read from the fitted curve at half-maximal effect; nearly all actives have a fitted effect of over 55% in size
#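 Seeded 400 DT40-hTDP1 cells/well (vehicle DMSO, no 20 nM CPT); pinned compounds; ≥48 hr at 37 °C; CellTiter-Glo luminescence as viability measure.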
# ELG1 FLuc counter – qHTS screen for small molecules that inhibit ELG1-dependent DNA repair: Hit Confirmation in Cell-Based Luciferin Assay; shares compounds with ELG1 repair inh; cell-free firefly luciferase luminescence counter-screen, ViewLux; Potency, µM (titrated, usually from 46.1 µM), inactives show at the top dose activity change, negative = inhibition, actives largely listed as inhibitors; hit rate 3% among 350; also: potency is read from the fitted curve at half-maximal effect
# ELG1 Luc conf – HTS assay for small molecules that inhibit ELG1-dependent DNA repair in human embryonic kidney (HEK293T) cells expressing luciferase-tagged ELG1: Hit Confirmation. shares compounds with ELG1 repair inh. HEK293T ELG1-luciferase levels, luminescence; cells co-treated with 5-fluorouridine. Potency, µM (top dose mostly 46.1 µM), inactives show at the top dose activity change, negative = inhibition, most hits filed as inhibitors. hit rate 68% among 670; also: potency is read from the fitted curve at half-maximal effect; nearly all actives have a fitted effect of over 55% in size
# Target sequence (Q96QE3 whole entry, looked up): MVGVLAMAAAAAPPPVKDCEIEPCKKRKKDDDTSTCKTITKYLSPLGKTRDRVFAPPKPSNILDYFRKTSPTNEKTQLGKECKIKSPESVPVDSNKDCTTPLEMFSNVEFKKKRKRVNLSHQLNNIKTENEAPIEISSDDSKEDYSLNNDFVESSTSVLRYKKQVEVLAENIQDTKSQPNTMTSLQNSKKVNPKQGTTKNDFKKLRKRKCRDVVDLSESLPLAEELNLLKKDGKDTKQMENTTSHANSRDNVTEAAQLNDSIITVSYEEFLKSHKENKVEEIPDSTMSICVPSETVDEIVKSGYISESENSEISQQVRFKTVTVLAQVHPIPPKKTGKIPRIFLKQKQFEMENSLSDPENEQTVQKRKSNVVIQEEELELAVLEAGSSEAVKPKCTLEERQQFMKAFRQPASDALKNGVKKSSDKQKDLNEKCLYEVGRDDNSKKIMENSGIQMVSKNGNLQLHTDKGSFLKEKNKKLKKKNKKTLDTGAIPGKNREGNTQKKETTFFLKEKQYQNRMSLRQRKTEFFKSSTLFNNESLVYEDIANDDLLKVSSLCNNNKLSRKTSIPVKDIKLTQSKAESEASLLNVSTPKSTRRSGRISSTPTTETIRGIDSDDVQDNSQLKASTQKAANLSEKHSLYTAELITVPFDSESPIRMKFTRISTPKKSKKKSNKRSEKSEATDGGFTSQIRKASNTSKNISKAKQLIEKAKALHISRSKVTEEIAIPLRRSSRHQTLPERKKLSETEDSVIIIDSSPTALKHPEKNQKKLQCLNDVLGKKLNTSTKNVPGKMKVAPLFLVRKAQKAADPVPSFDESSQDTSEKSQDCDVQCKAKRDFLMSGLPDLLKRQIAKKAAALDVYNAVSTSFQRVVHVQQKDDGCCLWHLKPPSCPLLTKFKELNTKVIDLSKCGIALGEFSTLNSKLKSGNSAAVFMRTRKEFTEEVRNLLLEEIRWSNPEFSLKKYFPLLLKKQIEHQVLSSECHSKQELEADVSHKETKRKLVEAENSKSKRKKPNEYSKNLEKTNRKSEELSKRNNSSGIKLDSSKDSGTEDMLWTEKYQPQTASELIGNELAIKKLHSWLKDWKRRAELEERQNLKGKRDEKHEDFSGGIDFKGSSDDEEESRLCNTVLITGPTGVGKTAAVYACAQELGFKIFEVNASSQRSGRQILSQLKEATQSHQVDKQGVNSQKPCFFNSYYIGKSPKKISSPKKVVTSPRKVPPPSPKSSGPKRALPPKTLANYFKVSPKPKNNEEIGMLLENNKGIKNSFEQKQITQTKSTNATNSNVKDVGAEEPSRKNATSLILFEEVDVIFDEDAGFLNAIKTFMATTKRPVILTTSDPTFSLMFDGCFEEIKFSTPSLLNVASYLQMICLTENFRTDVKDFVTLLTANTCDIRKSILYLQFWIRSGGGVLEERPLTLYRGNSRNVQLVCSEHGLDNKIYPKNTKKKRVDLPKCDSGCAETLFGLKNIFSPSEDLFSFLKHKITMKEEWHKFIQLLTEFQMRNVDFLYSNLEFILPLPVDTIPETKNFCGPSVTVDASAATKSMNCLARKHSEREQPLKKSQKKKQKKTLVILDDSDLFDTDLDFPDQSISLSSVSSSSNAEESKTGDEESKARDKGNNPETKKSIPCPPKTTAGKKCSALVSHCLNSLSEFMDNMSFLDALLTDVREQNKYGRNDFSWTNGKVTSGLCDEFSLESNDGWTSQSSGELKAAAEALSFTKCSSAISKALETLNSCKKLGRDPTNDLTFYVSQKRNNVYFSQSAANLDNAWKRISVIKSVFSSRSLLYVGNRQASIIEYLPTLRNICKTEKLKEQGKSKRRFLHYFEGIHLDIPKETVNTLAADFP
# ELG1-Luc MMS – MMS-stimulated human ELG1 repair inhibition, confirmed | shares compounds with ELG1 repair inh | HEK293T luciferase-tagged ELG1 level, MMS stimulated | Potency, µM (top dose mostly 46.1 µM), for the others: at the highest dose activity change, negative = inhibition, usual class: inhibitors | hit rate 53% among 670 | AID 624249; also: potency is read from the fitted curve at half-maximal effect; nearly all actives have a fitted effect of over 60% in size
# ELG1 5-FU – qHTS screen for small molecules that inhibit ELG1-dependent DNA repair: Hit Confirmation with 5FU Viability; shares compounds with ELG1 repair inh; cell viability with 5-FU, ELG1-dependent repair; Potency, µM (titrated, usually from 46.1 µM), inactives show top-dose activity change, negative = viability loss, usual class: cytotoxic; 670 tested, under 10 active;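 also: ELG1-luc HEK293T cells cotreated with 5-fluorouridine at 10 µM final; potency is read from the fitted curve at half-maximal effect; viability measured 16 h after compound addition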
# ELG1 MMS cell – qHTS screen for small molecules that inhibit ELG1-dependent DNA repair: Hit Confirmation with MMS Viability; shares compounds with ELG1 repair inh; Cell viability with MMS, ELG1-dependent DNA repair; Potency, µM (series often up to 46.1 µM), for inactives: at the top dose activity change, negative = viability loss, hits mostly cytotoxic; hit rate 33% among 670; AID 624251, 2012;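 also: ELG1-luc HEK293T cells co-treated with 10 µM MMS; potency is read from the fitted curve at half-maximal effect; viability read 16 h after compound addition; nearly all actives have a fitted effect of over 60% in size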
# ELG1 unstim viab – qHTS screen for small molecules that inhibit ELG1-dependent DNA repair: Hit Confirmation with Unstimulated Viability Assay; Potency, µM (highest dose often 45.9 µM), for inactives: at the highest dose activity change, negative = loss of viability, most hits filed as cytotoxic; shares compounds with ELG1 repair inh; cell viability counter-screen, unstimulated, luminescence; hit rate 8% among 900;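 also: potency is read from the fitted curve at half-maximal effect; compound exposure lasted 16 hours before reading; nearly all actives have a fitted effect of over 55% in size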
# FLuc enzyme – qHTS screen for small molecules that inhibit ELG1-dependent DNA repair: Hit Confirmation in Biochemical Luciferin Assay; shares compounds with ELG1 repair inh; purified firefly luciferase, luminescence counter-screen; Potency, µM (titrated, usually from 57.5 µM), for the others: top-dose activity, negative = inhibition, actives largely listed as inhibitors; hit rate 10% among 350; AID 624253, 2012; also: potency is read from the fitted curve at half-maximal effect
# Active calls of the source: *; u = inconclusive; x = no result given; [ ] = dose if it differs, or a comment. Unless noted, calls follow the shape of the dose curve; as a rule, active = well fitted curve in the direction sought with a large enough effect; inconclusive = small, poorly fitted or top-dose-only effect, or another doubt; inactive = no such curve, though single readings can be large; an effect the other way counts as inactive or inconclusive. % is scaled to controls: 0 for no effect and ±100 for the full control effect.
SMILES,Giardia kill,IL-1B inflam inh,ELG1 repair inh,TDP1 block,DT40 TDP1 CPT,DT40 TDP1 no CPT,ELG1 unstim viab,others
O=S(=O)(c1cc(Cl)ccc1Cl)N1CCc2ccccc21,22,24,-1%,x,u,u,x,
O=C(CSc1nnc(-c2csc3c2CCCC3)o1)Nc1ccccc1,-14,-50*,u,7%,u,u,u,ELG1 FLuc counter=30%;FLuc enzyme=-15%
Cc1cc(C(=O)CSc2nnc(-c3ccc4c(c3)OCO4)o2)c(C)n1-c1ccc(F)cc1,-2,43,0%,3%,-12%,-2%,x,
COc1ccc(Cn2c(CNC(=O)Cc3ccc(OC)c(OC)c3)nc3cccnc32)cc1,x,x,x,8%,-19%,-25%,x,
NNC(=O)c1ccccc1CO,8,3,x,x,-10%,-9%,x,
CCc1nc2ccccc2n1CC(O)COCC1CC=CCC1 (stereo not given),-6,0,-3%,-1%,u,u,x,
O=C(COC(=O)c1ccccc1Cl)NCc1ccco1,-13,23,u,-17%,0%,2%,x,
COc1ccccc1C(=O)OCc1cc(=O)n2nc(C3CCCCC3)sc2n1,x,x,x,5%,-10%,u,x,
CCc1ccc(-c2nc(CN3CCC(C(=O)N4CCN(c5ccccn5)CC4)CC3)c(C)o2)cc1,-8,-53*,4.1µM*,1%,23µM*,18µM*,u,ELG1 Luc conf=7.1µM*;ELG1-Luc MMS=7.9µM*;ELG1 5-FU=-5%;ELG1 MMS cell=7.9µM*
COc1ccccc1NC(=O)CSc1nnc(-c2ccccc2)o1,-5,8,u,1%,4%,-10%,u,
Cc1cccc(/C=C/c2onc(C)c2S(=O)(=O)N2CCC(C(=O)N3CCC(C)CC3)CC2)c1,-4,-22,1.8µM*,2%,18µM*,18µM*,u,ELG1 Luc conf=1.3µM*;ELG1-Luc MMS=13%;ELG1 5-FU=u;ELG1 MMS cell=-6%
Cc1ccc(C)c(N2CCN(C(=O)CCc3nc(-c4cccc(Cl)c4)no3)CC2)c1,-4,-3,u,-5%[56.1 µM],u,-20%,-7%,
CCOC(=O)CC1COCCN1C(=O)c1cc(COc2ccc(F)cc2Cl)on1 (stereo not given),10,u,13%,0%,u,u,x,
Cc1cccc(N2CCN(C3=NC(=O)/C(=C\c4cn[nH]c4-c4ccccc4)S3)CC2)c1,9,5,2.3µM*,-3%,6.5µM*,2.1µM*,u,ELG1 FLuc counter=19%;ELG1 Luc conf=1.4µM*;ELG1-Luc MMS=11µM*;ELG1 5-FU=u;ELG1 MMS cell=u;FLuc enzyme=-2%
COc1ccccc1-c1oc2ccccc2c1C#CC1(O)CCCCC1,-28,-29,23%,-9%,-2%,u,x,
COc1cccc(C(=O)Nc2nc3nc(-c4ccccc4)cc(=O)n3[nH]2)c1,x,x,x,5%,-2%,-16%,x,
COc1ccc(C2C(C#N)=C(N)N(N(C)C)C3=C2C(=O)CC(C)(C)C3)cc1 (stereo not given),2,-11,26%,x,-4%,11%,x,
O=C(CSc1ncnc2sccc12)N1CCCCC1,4,-2,u,0%,2%,-8%,-5%,
CNC(=S)N1N=C(c2ccc(OC)cc2)CC1c1ccccc1Cl (stereo not given),3,-24,u,4%,u,u,x,
CCn1cc(C(=O)OCC(=O)Nc2cc(OC)cc(OC)c2)c(=O)c2ccc(C)nc21,x,x,x,4%,-2%,1%,x,
COc1ccc(-c2noc(CCCCC(=O)N3CCN(c4cc(C)ccc4C)CC3)n2)cc1,-8,14,u,0%[56.1 µM],4.1µM*,2.9µM*,14µM*,ELG1 Luc conf=u;ELG1-Luc MMS=1.3µM*;ELG1 5-FU=-4%;ELG1 MMS cell=1.1µM*
Cc1ccc2c(c1)sc1nc(=O)n(-c3ccc(Cl)c(Cl)c3)c(=O)n12,18,0,u,8%,u,u,-2%,ELG1 FLuc counter=7%;FLuc enzyme=-3%

# Screening data (PubChem BioAssay)
